Values joined by “and” are separate entries in the source; they are usually repeats but may differ in a detail not shown here. Equal values may be shown once. Out of some 5,500 compounds screened, about 2,000 (36%) were called active. About 18% were inconclusive and are not listed. Rule as the data show it: active = normalized growth mostly below about 0.91 (no sharp cut-off); inconclusive = no clear call, values can overlap the other calls; inactive = mostly above about 0.92. This is one part of the list.
Experiment: chemical genetic growth profiling, strain panel (AID 1159580);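 also: tested at 20 µM; growth read once vehicle control cultures reached saturation at 30 °C; 1 = growth at the plate median or of vehicle wells; lower values mean less growth of the strain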
Settings: S. cerevisiae deletion strains, growth OD

Measured: normalized growth

CCCCN(CC)c1c([N+](=O)[O-])cc(C(F)(F)F)cc1[N+](=O)[O-]
inactive: locus YAL013W, strain DEP1, active compounds read low 1.01 | locus YAL021C, strain ccr4, active compounds read low 0.998 | locus YAL026C, strain drs2, active compounds read low 1.02 | locus YAL030W, strain snc1, active compounds read low 1.02 | locus YBL061C, strain skt5, active compounds read low 1 | locus YBR009C, strain hhf1, active compounds read low 1 | locus YBR021W, strain FUR4, active compounds read low 1.03 | locus YBR023C, strain chs3, active compounds read low 1.01 | locus YBR171W, strain sec66, active compounds read low 1.03 | locus YBR229C, strain ROT2, active compounds read low 0.999 | locus YBR231C, strain swc5, active compounds read low 1 | locus YBR279W, strain paf1, active compounds read low 1.01 | locus YCL011C, strain gbp2, active compounds read low 1 | locus YCL016C, strain dcc1, active compounds read low 1.01 | locus YCL029C, strain bik1, active compounds read low 1.02 | locus YCL061C, strain MRC1, active compounds read low 1.01 | locus YCL069W, strain vba3, active compounds read low 1.02 | locus YCR088W, strain abp1, active compounds read low 1.01 | locus YDL005C, strain med2, active compounds read low 1.02 | locus YDL035C, strain GPR1, active compounds read low 1.02 | locus YDL040C, strain nat1, active compounds read low 1.01 | locus YDL074C, strain BRE1, active compounds read low 1.03 | locus YDL101C, strain DUN1, active compounds read low 1.01 | locus YDL134C, strain PPH21, active compounds read low 1.01 | locus YDL185W, strain tfp1, active compounds read low 1.03 | locus YDL192W, strain arf1, active compounds read low 1.02 | locus YDR001C, strain nth1, active compounds read low 1.01 | locus YDR069C, strain doa4, active compounds read low 1 | locus YDR101C, strain arx1, active compounds read low 1.01 | locus YDR137W, strain rgp1, active compounds read low 0.98 | locus YDR150W, strain NUM1, active compounds read low 1.01 | locus YDR159W, strain sac3, active compounds read low 1 | locus YDR162C, strain NBP2, active compounds read low 1.02 | locus YDR195W, strain ref2 1.01 | locus YDR297W, strain sur2, active compounds read low 1 | locus YDR318W, strain mcm21, active compounds read low 1.01 | locus YDR334W, strain swr1, active compounds read low 1.02 | locus YDR335W, strain msn5, active compounds read low 1.02 | locus YDR388W, active compounds read low 1.01 | locus YDR392W, strain spt3, active compounds read low 1.01 | locus YDR502C, strain sam2, active compounds read low 1.01 | locus YEL003W, strain gim4, active compounds read low 1.02 | locus YEL037C, strain rad23, active compounds read low 1.01 | locus YEL061C, strain CIN8 (second series), active compounds read low 1.03 | locus YEL061C, strain CIN8, active compounds read low 1.01 | locus YER015W, strain faa2, active compounds read low 1.02 | locus YER016W, strain bim1, active compounds read low 1.01 | locus YER110C, active compounds read low 1.02 | locus YER111C, strain swi4, active compounds read low 1.01 | locus YER155C, strain BEM2 (second series), active compounds read low 1.03 | locus YER155C, strain BEM2, active compounds read low 1.01 | locus YER167W, strain BCK2, active compounds read low 1.01 | locus YFR010W, strain ubp6, active compounds read low 1.02 | locus YGL078C, strain dbp3, active compounds read low 1.01 | locus YGL086W, strain mad1, active compounds read low 1.01 | locus YGL167C, strain pmr1, active compounds read low 1.01 | locus YGL173C, strain kem1, active compounds read low 1.01 | locus YGL227W, strain vid30, active compounds read low 1.01 | locus YGL240W, strain doc1, active compounds read low 1.02 | locus YGL248W, strain PDE1, active compounds read low 1 | locus YGL253W, strain hxk2, active compounds read low 1.02 | locus YGR078C, strain PAC10, active compounds read low 1.01 | locus YGR135W, strain pre9, active compounds read low 1.01 | locus YGR229C, strain SMI1, active compounds read low 1.02 | locus YGR252W, strain gcn5, active compounds read low 1.05 | locus YHR013C, strain ard1, active compounds read low 1.06 | locus YHR027C, strain rpn1, active compounds read low 1.03 | locus YHR030C, strain SLT2, active compounds read low 1.01 and 1.08 | locus YHR079C, strain IRE1 (second series), active compounds read low 1.01 | locus YHR079C, strain IRE1, active compounds read low 1.03 | locus YHR094C, strain hxt1, active compounds read low 1.01 | locus YHR129C, strain ARP1, active compounds read low 1.01 | locus YHR142W, strain chs7, active compounds read low 1.02 | locus YHR200W, strain rpn10, active compounds read low 1.01 | locus YIL066C, strain RNR3, active compounds read low 1.01 | locus YIL073C, strain SPO22, active compounds read low 1.02 | locus YIL125W, strain kgd1, active compounds read low 1.01 | locus YIR030C, strain dcg1, active compounds read low 1.01 | locus YJL092W, strain hpr5, active compounds read low 1.01 | locus YJL095W, strain BCK1 (second series), active compounds read low 1.01 | locus YJL095W, strain BCK1, active compounds read low 0.996 and 1.05 | locus YJL115W, strain asf1, active compounds read low 1.01 | locus YJL129C, strain trk1, active compounds read low 1.01 | locus YJL134W, strain LCB3, active compounds read low 1.01 | locus YJL154C, strain vps35, active compounds read low 1.02 | locus YJL164C, strain tpk1, active compounds read low 1.01 | locus YJL166W, strain qcr8, active compounds read low 1 | locus YJL168C, strain set2, active compounds read low 1.01 | locus YJL187C, strain SWE1 (second series), active compounds read low 1.01 | locus YJL187C, strain SWE1, active compounds read low 1.01 | locus YJR043C, strain POL32, active compounds read low 1.02 | locus YJR066W, strain TOR1, active compounds read low 0.992

Source: PubChem BioAssay AID1159580 (chemical genetic matrix, 2015)
